EBNA-1 inh: blocks EBNA-1 binding to DNA; EBNA-1 DNA binding, fluorescence polarization; inhibition, % at 14.8 µM; hit rate 0.34% among 300,000; AID 1950; in the data active = inhibition above about 28%
pPAFAH inh: inhibitors of human plasma PAF acetylhydrolase (pPAFAH). recombinant pPAFAH, FP-rhodamine probe fluorescence polarization. AID 463082. hit rate 1.5% among 330,000. inhibition, % at 3.39 µM;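 active = inhibition above the mean inhibition across the screen plus 3 SD, cut at about 25% in these data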;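 also: inhibitors block binding of the rhodamine activity-based probe so polarization drops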
PAFAH1B2 inh: blocks human PAF acetylhydrolase 1b catalytic subunit 2. inhibition, % at 3.39 µM. P68402. recombinant PAFAH1B2, FP-rhodamine activity probe, fluorescence polarization. hit rate 1.2% among 340,000;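 active = inhibition above the mean of all tested compounds plus 3 SD, cut at about 24% in these data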
Target sequence (P68402 whole entry, looked up): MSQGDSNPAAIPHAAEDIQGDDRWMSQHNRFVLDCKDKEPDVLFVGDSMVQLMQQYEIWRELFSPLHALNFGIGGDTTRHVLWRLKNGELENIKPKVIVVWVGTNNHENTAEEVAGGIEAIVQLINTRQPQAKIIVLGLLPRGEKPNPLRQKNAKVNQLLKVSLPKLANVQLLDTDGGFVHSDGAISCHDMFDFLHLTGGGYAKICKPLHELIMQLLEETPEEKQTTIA
PAFAH2 inh: PAFAH2 (human) inhibition; hit rate 0.99% among 340,000; recombinant PAFAH2, FP-rhodamine activity probe, fluorescence polarization; inhibition, % at 3.39 µM; Q99487;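 active = inhibition above the mean over all tested compounds plus 3 SD, cut at about 30% in these data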;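 also: inhibitors block probe labeling of enzyme so polarization drops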
PAFAH1B3 FP inh: PAFAH1B3 (human) inhibition. Q15102. recombinant PAFAH1B3, FP-rhodamine probe, fluorescence polarization. inhibition, % at 3.39 µM. hit rate 0.28% among 340,000. AID 492972;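 active = inhibition above the screen-wide average of all tested compounds plus 3 SD, cut at about 25% in these data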
ZTA counter: blocks Epstein-Barr virus ZTA, an EBNA-1 counter-screen. P03206. ZTA-DNA binding, fluorescence polarization. inhibition, % at 11 µM. hit rate 0.15% among 320,000. AID 2234; in the data active = inhibition above about 33%
Target sequence (P03206 whole entry, looked up): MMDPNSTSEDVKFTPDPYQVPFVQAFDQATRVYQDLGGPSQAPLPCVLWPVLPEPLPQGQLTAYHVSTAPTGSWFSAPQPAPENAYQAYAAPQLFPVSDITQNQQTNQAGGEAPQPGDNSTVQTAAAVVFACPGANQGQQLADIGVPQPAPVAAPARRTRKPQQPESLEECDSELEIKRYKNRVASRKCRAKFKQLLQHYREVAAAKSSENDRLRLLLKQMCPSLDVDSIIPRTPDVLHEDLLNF
A number is an active result; 0 = inactive; - = no result given; ! = not active in a repeat. Most compounds without a hit are left out; they make up all but 2.9% or so of the library.

SMILES | EBNA-1 inh | pPAFAH inh | PAFAH1B2 inh | PAFAH2 inh | PAFAH1B3 FP inh | ZTA counter
CN1CCc2cccc3c2[C@H]1Cc1ccc(O)c(O)c1-3 | 0 | 25! | 0 | 0 | 0 | 0
COc1c(Cl)cccc1-c1cn2ccc(C)cc2n1 | 0 | 0 | 0 | 0 | 0 | 0
COc1ccc(NC(=O)CN(C)C(=O)Cc2c(C)nc3ccccc3c2C)cc1 | 0 | 27.4 | 0 | 0 | 0 | 0
Cc1ccc(NS(=O)(=O)c2ccc(C(=O)NCC(c3ccco3)N3CCCCC3)cc2)cc1 (configuration not stated) | 0 | 30 | 0 | 0 | 0 | 0
CCOC(=O)CC1(NC(=O)C2CCC(=O)N(Cc3ccccc3F)C2)CCCCC1 (configuration not stated) | 0 | 0 | 0 | 0 | 0 | 0
CC(/C=C1\SC(=S)N(NS(=O)(=O)c2ccccc2)C1=O)=C\c1ccccc1 | 0 | 0 | 39 | 0 | 0 | 0
COc1ccc(NC(=O)COC(=O)c2ccco2)c([N+](=O)[O-])c1 | 0 | 0 | 0 | 0 | 0 | 0
COc1ccc(NS(=O)(=O)c2cccc(C(=O)NCC(c3ccc(OC)cc3)N3CCCC3)c2)cc1 (configuration not stated) | 0 | 0 | 0 | 0 | 0 | 0
Cn1c(N)c(C(=O)NCc2ccccc2)sc1=S | 0 | 0 | 0 | 0 | 0 | 0
O=C(/C=C\Nc1cccc(F)c1)c1ccc2c(c1)OCO2 | 40 | 0 | 0 | 0 | 0 | 0
CCCCC[C@@H]1C=C(C(=O)O)[C@H](c2ccc(Cl)c(Cl)c2)N1S(=O)(=O)c1ccc(C)cc1 | - | 0 | 29 | 0 | 0 | -
O=C(O)c1cccc(N/N=C(\N=Nc2ccccc2)c2ccccc2)c1 | 0 | 25 | 0 | 0 | 0 | 0
Cc1ccc(CNC(=O)CSc2nc(C)cs2)cc1 | 0 | 0 | 0 | 0 | 0 | 0
O=S(=O)(c1ccc(Cl)cc1)N1CCN(C(=S)Nc2ccccc2F)CC1 | 0 | 0 | 24.8 | 0 | 0 | 0
CC(NC(=O)COC(=O)c1cc(Cl)ccc1O)C1CC2CCC1C2 (configuration not stated) | - | 0 | 26 | 0 | 0 | 0
N#CC1(C#N)CC(C=O)=C(N)C1(C#N)CC(=O)C12CC3CC(CC(C3)C1)C2 (configuration not stated) | 0 | 0 | 31 | 0 | 0 | 0
CN(c1ccc(Cl)cc1)S(=O)(=O)c1nnc(NC(=O)C(C)(C)C)s1 | - | - | 28 | 0 | 0 | -
O=C(O)C1=C[C@H](c2ccc(C(F)(F)F)cc2)C[C@H](OCc2ccc(CO)cc2)O1 | 0 | 0 | 40 | 0 | 0 | 0
CCOc1cc(/C=C2\N=C(SC)SC2=O)cc([N+](=O)[O-])c1OC(C)=O | 0 | 0 | 0 | 0 | 0 | 0
O=C(O)c1cccc(Cn2c(Cl)c(/C=N/NC(=O)c3ccccc3Cl)sc2=O)c1 | 0 | 0 | 0 | 0 | 0 | 0
Cc1ccc(SCc2cn3c(C)csc3n2)cc1 | 0 | 0 | 53 | 0 | 0 | 0
CCC(=O)Nc1ccc(C(=O)OCC(=O)c2ccc(C)c([N+](=O)[O-])c2)cc1 | 0 | 0 | 0 | 0 | 0 | 0
Cc1ccc(/C=C/C(=O)O)cc1S(=O)(=O)Nc1ccccc1C(=O)O | 0 | 0 | 0 | 0 | 0 | 0
O=C(c1ccccc1)n1nc(-c2ccccc2)nc1NCc1ccco1 | 0 | 0 | 0 | 0 | 0 | 0
Cn1c(SCC(=O)c2ccc(-c3ccccc3)cc2)nnc1-c1ccco1 | 0 | 30 | 0 | 0 | 0 | 0
SMILES | EBNA-1 inh | pPAFAH inh | PAFAH1B2 inh | PAFAH2 inh | PAFAH1B3 FP inh | ZTA counter
COc1cc(-c2nc(-c3ccc4c(c3)-c3ccccc3S4(=O)=O)c(-c3ccccc3)[nH]2)cc(OC)c1O | 0 | 27 | 0 | 0 | 0 | 0
Cc1ccc(C)c(OCCC(=O)OCc2csc(CC(=O)Nc3ccccc3C)n2)c1 | - | - | 0 | 0 | 0 | -
O=C(CSc1nc2c(c(=O)n1-c1ccc(Br)cc1)SCC2)Nc1nccs1 | 32 | 0 | 0 | 0 | 0 | 0
CCN=C(NC#N)SCc1c(F)cccc1Cl | 0 | 0 | 0 | 0 | 0 | 0
COc1ccccc1NC(=O)c1ccc(NC(=O)COC(=O)CCC2CCCC2)cc1 | 0 | 0 | 0 | 0 | 0 | 0
Cc1ccccc1C(=O)Nc1ccc(S(=O)(=O)N2CCOCC2)cc1 | 0 | 0 | 0 | 0 | 0 | 0
NS(=O)(=O)c1ccc2c(c1)C1C=CCC1C(C1CC=CCC1)N2 (configuration not stated) | 0 | 28.0 | 0 | 0 | 0 | 0
C=CCNC(=O)C(=O)N/N=C/c1ccco1 | 0 | 0 | 0 | 0 | 0 | 0
CC1C(=O)N2CCCc3cc(S(=O)(=O)N4CCC(C(N)=O)CC4)cc1c32 (configuration not stated) | 0 | 0 | 0 | 0 | 0 | 0

Screening data deposited in PubChem BioAssay by The Scripps Research Institute Molecular Screening Center.
